p97 inhibitor = inhibitors of human p97 ATPase; actives 0.42% (n = 220,000); P55072; recombinant p97 ATPase, Kinase-Glo ATP luminescence, 3 h; AID 1481; inhibition, % at 8 µM; in the data active means inhibition above about 15%;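 further: 0% = DMSO vehicle and 100% = wells lacking enzyme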
Target sequence (P55072 whole entry, looked up): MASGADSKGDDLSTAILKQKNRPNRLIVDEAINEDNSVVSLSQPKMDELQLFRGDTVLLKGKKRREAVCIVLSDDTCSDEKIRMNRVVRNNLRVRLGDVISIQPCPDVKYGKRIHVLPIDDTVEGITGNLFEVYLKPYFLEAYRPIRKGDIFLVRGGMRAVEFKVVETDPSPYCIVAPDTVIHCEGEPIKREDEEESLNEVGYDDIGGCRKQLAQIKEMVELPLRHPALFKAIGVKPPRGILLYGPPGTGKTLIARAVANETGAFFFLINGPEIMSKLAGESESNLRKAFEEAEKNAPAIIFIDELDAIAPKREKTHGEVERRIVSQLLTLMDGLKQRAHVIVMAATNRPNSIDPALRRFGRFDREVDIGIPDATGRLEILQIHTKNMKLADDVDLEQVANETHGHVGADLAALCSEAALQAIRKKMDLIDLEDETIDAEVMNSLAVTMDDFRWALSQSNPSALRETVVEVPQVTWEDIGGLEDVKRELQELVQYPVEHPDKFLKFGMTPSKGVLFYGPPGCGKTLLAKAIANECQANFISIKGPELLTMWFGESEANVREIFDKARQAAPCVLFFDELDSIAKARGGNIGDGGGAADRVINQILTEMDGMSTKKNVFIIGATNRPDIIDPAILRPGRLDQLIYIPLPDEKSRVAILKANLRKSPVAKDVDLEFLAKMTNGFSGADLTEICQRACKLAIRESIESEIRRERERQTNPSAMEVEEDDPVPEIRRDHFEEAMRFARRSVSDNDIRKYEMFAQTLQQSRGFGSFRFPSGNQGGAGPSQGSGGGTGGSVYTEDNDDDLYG
INS promoter inh = TRM-6 insulin promoter activity inhibition | TRM-6 cells (human fetal islet line), insulin promoter-eGFP reporter, imaging; reporter expression induced with tamoxifen | inhibition, % at 2 µM | actives 0.9% (n = 130,000);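 active means inhibition above the mean plus 3 SD, with well images judged a real hit on visual review, cut at about 60% in these data, passing the limit was not always enough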
Lmaj promast = inhibitors of Leishmania major promastigote growth. Leishmania major promastigotes, resazurin fluorescence viability. inhibition, % at 10 µM. actives 9% (n = 200,000). AID 1063; in the data active means inhibition above about 50%;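 further: promastigotes grown with compound for 44 hours at 28 °C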
ROMK mod = human ROMK K+ channel modulation, primary screen; AID 1918; Tet-inducible ROMK, thallium flux fluorescence; actives lie on both sides; B-score at 10 µM; actives 2% (n = 130,000); P48048;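 active means signal ratio slope over the read window, or its plate-corrected B-score, at least 3 SD from the plate mean, either direction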;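 further: B-score of the F/F0 ratio slope over 7 to 12 s after thallium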
PTEN del growth = PTEN-deleted cell growth suppression; HCT116 PTEN-null viability, CellTiter-Glo, 60 h; stronger effect = lower value; viability, % at 10 µM; actives 1.2% (n = 140,000);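 active means viability at or below a set limit, 4 SD under the median of all tested compounds, cut at about 3.7% in these data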;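 further: PTEN knockout HCT116 line with beta catenin targeted HCT116 as companion control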
HCT116 bCat-KO = beta-catenin-lacking colon tumor cell growth suppression | AID 818 | viability, % at 10 µM | HCT116 beta-catenin knockout viability, CellTiter-Glo, 60 h; stronger effect = lower value | actives 1.5% (n = 140,000);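 active means viability at or under a set limit, the compound median less 4 SD, cut at about 6% in these data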;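 further: 0% = Hyamine 1622 control at 20 µM and 100% = untreated cell control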
The depositor's hits bear a star; · = not tested or not shown. The list is not random: actives were taken first. Their share in the collection is about 10%.

SMILES	p97 inhibitor	INS promoter inh	Lmaj promast	ROMK mod	PTEN del growth	HCT116 bCat-KO
COc1ccc(CCNC(C)CCc2ccc(OC)cc2)cc1 (stereo not given)	0	-32	93*	-1.1	88	86
Cc1oc(-c2ccccc2)nc1CN1C(=O)CN=C(c2ccccc2)c2ccccc21	-8	-30	9	0.21	71	76
C=C(C)Cn1c(=O)n(CC2CS2)c2ccccc21 (stereo not given)	-3	·	5	0.53	70	65
COc1cccc(-n2c(O)c(C=NCCN3CCOCC3)c(=O)[nH]c2=O)c1	7	·	0	0.21	101	102
CCn1c(=O)cc(SCC(=O)N2CCC3(CC2)OCCO3)c2ccccc21	0	·	-2	-0.54	72	81
CN1CCN(Cc2ccccc2Sc2ccccc2)CC1	2	8	100*	0.86	77	76
CNCCc1nc(N)n[nH]1	-4	-26	-2	2.6	102	92
O=c1cccc2n1CC1CC2CN(S(=O)(=O)c2ccccc2)C1 (stereo not given)	8	-26	-3	·	86	98
COc1ccc(OC)c(-n2c(O)c(C=Nc3c(C)n(C)n(-c4ccccc4)c3=O)c(=O)[nH]c2=S)c1	4	·	·	·	·	·
O=C(CCC(=O)N1CCC2(CC1)OCCO2)Nc1nnc(C2CCCCC2)s1	2	·	·	·	·	·
CN1CCN(c2c(F)cc([N+](=O)[O-])c(N)c2Br)CC1	5	·	11	0.055	·	·
CS(=O)(=O)NCc1nnc2n1-c1ccc(Cl)cc1C(c1ccccc1)=NC2	-5	-33	-7	·	101	99
Nc1c(C(=O)NCc2ccco2)c2nc3ccccc3nc2n1CCN1CCCCC1	14	11	64*	-0.57	6	11
CC(Cc1ccccc1Sc1ccc(O)cc1)N(C)C (stereo not given)	3	30	101*	·	74	79
COc1ccc(OCC(=O)N2CCN(Cc3nc4cc([N+](=O)[O-])ccc4n3C)CC2)cc1	1	-233	-5	-0.94	86	79
c1ccc2cc(C3N4CCCN34)ccc2c1 (stereo not given)	3	-100	-1	0.72	·	·
CCOC(=O)COc1ccc2c(c1)c(C(C)=O)c(C)n2Cc1ccccc1	-6	13	76*	-1.2	·	·
CCOC(C(=O)OCC(O)CN(CC)CC)(c1ccccc1)c1ccccc1 (stereo not given)	2	64	100*	-2.1	94	86
N=c1sccn1Cc1ccc(Cl)cc1Cl	4	28	66*	·	68	70
O=C1NC(=O)C(=Cc2cc(Cl)ccc2OCc2ccc(C(=O)O)cc2)C(=O)N1	5	·	94*	0.55	·	·
O=C(c1ccco1)c1cn(Cc2ccc(Cl)cc2)c2ccccc12	0	-19	80*	-1	60	53
Cc1cc(/C=C2\C(=O)NC(=O)N(c3ccc(Cl)cc3)C2=O)c(C)n1-c1sc2c(c1C#N)CCCC2	4	·	0	·	74	65
O=C(COc1ccccc1)N1CCN(CCN2C(=O)c3cccc4cccc(c34)C2=O)CC1	-1	·	58*	-1	·	·
COCCOC(=O)c1c(N)n(Cc2ccco2)c2nc3ccccc3nc12	5	16	21	-0.56	·	·
O=C(CN1CCCCC1)c1ccc(F)cc1	3	·	·	0.91	·	·
SMILES	p97 inhibitor	INS promoter inh	Lmaj promast	ROMK mod	PTEN del growth	HCT116 bCat-KO
CCC(=NCCCN(CC)CC)c1c(O)n(C2CCCCC2)c(=O)[nH]c1=O	-6	60	92*	-0.43	81	77
CN1CCN(Cc2ccc(Br)s2)CC1	7	4	70*	0.096	107	94
CCCCCSc1cc(OC)c(CCN)cc1OC	-4	·	92*	·	37	27
O=C(Cc1ccccc1)N1CCN(Cc2cccnc2)CC1	1	59	-1	-0.38	86	91
CCN(CC)CCCN=C(C)c1c(O)n(C2CCCCC2)c(=O)[nH]c1=O	5	27	93*	-0.29	97	99
COC(=O)c1c(N)n(Cc2ccc(OC)cc2)c2nc3ccccc3nc12	7	19	52*	-0.089	75	82
N=Cc1c(O)n(-c2ccccc2)c(=O)n(-c2ccccc2)c1=O	0	·	·	·	·	·
Cc1ccc(C(=O)C2CN3CCC2CC3)cc1 (stereo not given)	1	3	74*	·	92	93
CCN(CC)CCCOC(=O)C(OC)(c1ccccc1)c1ccccc1	-5	-27	100*	-0.7	97	103
CC(C)CCn1c(N)c(C(=O)NCc2cccs2)c2nc3ccccc3nc21	-5	44	22	·	59	62
CC(C)(C)n1c(O)c(C=Nc2ccc3c(c2)CCC3)c(=O)[nH]c1=O	2	·	7	-0.86	80	98
CCN1CCN(c2cc(N3CCCC3)c([N+](=O)[O-])cc2F)CC1	-2	-56	99*	-0.4	95	81
COc1ccc(C(c2c(O)c3ccccc3oc2=O)c2c(C)n(C)n(-c3ccccc3)c2=O)cc1 (stereo not given)	4	64*	-9	0.35	92	86
CC/C(=N\N1CCN(C)CC1)c1c(O)[nH]c(=O)[nH]c1=O	3	39	-4	·	98	101
CCn1c(O)c(C(c2ccccn2)c2c(O)n(CC)c(=S)[nH]c2=O)c(=O)[nH]c1=S	-4	-17	-9	·	101	96
COc1ccc(Br)cc1CN1CCN(CCO)CC1	3	50	8	·	94	107
CC(C)CC12CN3CCN(CC(C3)C1O)C2 (stereo not given)	-1	11	1	0.37	95	110
CCCNC(=O)c1c(N)n(Cc2ccc3c(c2)OCO3)c2nc3ccccc3nc12	1	49	0	·	72	80
CC(C)CNC(=O)c1c(N)n(Cc2ccc3c(c2)OCO3)c2nc3ccccc3nc12	1	13	68*	·	20	32
COc1cccc(CCNCc2ccc(SC)cc2)c1	-2	·	51*	·	86	96
C[C@@H]1C(=O)O[C@@H]2[C@H](O)C34[C@@H]5OC(=O)C3(O[C@H]3OC(=O)[C@H](O)C34[C@H](C(C)(C)C)[C@H]5O)[C@@]12O (stereo not given in full)	-8	14	-8	0.35	102	98
C=CCNC(=O)c1c(N)n(CCN2CCOCC2)c2nc3ccccc3nc12	-4	12	39	·	71	80
O=C(c1ccccc1)C(CN1CCCC1)c1ccccc1 (stereo not given)	2	-42	100*	-0.64	1.5*	1.8*
CCCNc1nc(OC)nc(N2CC3CC(C2)c2cccc(=O)n2C3)n1 (stereo not given)	6	7	-4	-0.97	·	·
CCOc1cc(C2C(C#N)=C(N)Oc3c2c(=O)oc2ccccc32)ccc1OC(=O)c1cccs1 (stereo not given)	-4	·	-8	·	97	99
SMILES	p97 inhibitor	INS promoter inh	Lmaj promast	ROMK mod	PTEN del growth	HCT116 bCat-KO
CC(N)Cc1ccccc1Sc1ccc(O)cc1 (stereo not given)	-4	·	88*	-1.3	80	80
C1=C(CCNCc2ccccc2)CCCC1	-6	-11	73*	·	98	93
O=C1N(c2cccc(Cl)c2)C(c2cccnc2)N2CCCN12 (stereo not given)	5	-35	16	-0.068	·	·
CCCCCCCSc1cc(OC)c(CCN(C)C)cc1OC	1	32	100*	·	1.3*	1.2*
COc1cc(NC(=O)CN2C3CCC2CC(O)(c2cccnc2)C3)cc(OC)c1 (stereo not given)	-7	14	93*	-0.28	93	106
CC(C)Cc1nc(N2CCNCC2)c(C#N)c2c1CCC2	6	·	·	·	·	·

Source: PubChem BioAssay (several laboratories)
